Source: ChEMBL document CHEMBL3988442, “University of Dundee, Small-Polar-MMV Screening Library” (2021)
Screen size: about 48,000 compounds; about 13,000 (27%) showed an effect of 50% or more. This is one part of the list.

Test system: Wolbachia pipientis
Assay: Anti-Wolbachia Cell-Based Screen
Format: functional
Parameters: scale not given: in the data most compounds retested in dose-response had high values
Conditions: 5 µM

Compound	Percent Effect
Cn1c(CN2CCOC(CNc3cccnn3)C2)nnc1C1CC1 (configuration not stated)	105.6%
COc1nn(C)c2c1CCCN(S(=O)(=O)c1cccs1)C2	2.697%
c1ccc(CN(Cc2cccc3cnccc23)CC2CCCO2)nc1 (configuration not stated)	15.94%
CCCN1CCCC2(CCN(S(=O)(=O)N3CCC(OC)CC3)C2)C1=O (configuration not stated)	-17.89%
CC(=O)c1ccc(NC(=O)NCc2cccc(N(C)C)n2)cc1C	-13.49%
COc1nn(C)c2c1CCCN(S(=O)(=O)c1cccc(F)c1)C2	-2.811%
CCCn1cc(Cl)c(C(=O)N2C[C@@H](O)[C@H](Oc3ccccc3)C2)n1	77.97%
O=S(=O)(NCC1(O)CCOc2ccccc21)c1ccc(Br)s1 (configuration not stated)	-8.06%
Cc1nn(C)c(C)c1C1CCCN1Cc1cccc(C(N)=O)c1 (configuration not stated)	1.349%
Cc1n[nH]c(SCCNC2CCN(c3nc4ccccc4s3)CC2)n1	-0.1074%
Cc1nccn1C1CCCN(C(=O)COCC(F)(F)F)C1 (configuration not stated)	9.036%
CC(C)n1cc(C(=O)NCCN(C)C)c2n[nH]c(=O)c-2c1	115.3%
Fc1ccc(-c2c[nH]c([C@@H]3COCCN3)n2)cc1	-3.188%
Cc1cc(C(=O)N2CCS(=O)(=O)CC2)c(C)o1	128.6%
O=C1CN(CC[C@@H](O)c2ccccc2)CCN1c1ccccc1Cl	-4.837%
CC(NC(=O)N1CCN(c2cccs2)CC1)c1ccncc1 (configuration not stated)	-4.876%
Cc1cnc(N2CCCC3(COCCN(c4ccc(C)nn4)C3)C2)nc1 (configuration not stated)	111.1%
CNS(=O)(=O)CC(=O)N(C1CCCC1)C1CC1	-5.548%
O=C(NCCc1ccccc1)C1CCCN(c2ccc3nncn3n2)C1 (configuration not stated)	7.633%
N#Cc1ccccc1C(=O)N1C[C@@H](CN2CCCCC2)[C@@H](CO)C1	-9.135%
Cc1nc(C)n(CCNC(=O)C(C)n2ccnc2C(C)C)n1 (configuration not stated)	-3.784%
O=C(c1cc[nH]n1)N1CCc2ncnc(N3CCSCC3)c2CC1	19.12%
O=C(NC1CC1)N1CCc2ccc(=O)n(CC3CC3)c2CC1	7.486%
COc1ccc(CNC2CCN(CCc3ccncc3)CC2)cc1O	-10.08%
CCNc1ccnc(N2CCN(Cc3ncccc3C)CC2)n1	0.1311%
CC(C)Oc1ccc(CN2CCC(c3n[nH]c4ncccc34)CC2)cc1	97.82%

Compound	Percent Effect
Cc1cnn(CC2CN(Cc3nc(C)c(C)o3)CCO2)c1 (configuration not stated)	94.42%
CC1CN(Cc2cccnc2)CCN1c1ccc2nncn2n1 (configuration not stated)	111.3%
CCC(CC)(CNC(=O)OC(C)(C)C)NC(=O)c1cnccn1	8.305%
Cc1cc(C(=O)N2CCN(C(=O)CC(C)C)[C@@H]3CS(=O)(=O)C[C@@H]32)no1	-7.208%
Cc1nc(C)c(S(=O)(=O)NC(=O)c2cccs2)s1	102.2%
CCCS(=O)(=O)NC1CCN(c2nnc(C)c(C)c2C#N)CC1	-4.578%
CC(C)(CNC(=O)NCCOc1cccc(F)c1)C(N)=O	-10.47%
Cn1cc(CNC2CCc3c(ccc(=O)n3Cc3cccnc3)C2)cn1.O=C(O)C(F)(F)F.O=C(O)C(F)(F)F (configuration not stated)	105.5%
CC(C)Oc1cc(N2CCC3(CC2)[C@H](O)C[C@@H]3O)nc(N)n1	12.72%
CC(C)NC(=O)c1nc2c(s1)CCCN2c1ccccc1	7.229%
O=C(CS(=O)(=O)Cc1cccc(Br)c1)Nc1cn[nH]c1	6.351%
Cc1cc(C(=O)N2CC[C@H]3[C@H](C[C@@H](CN4CCCC4)N3C)C2)c(C)o1.O=C(O)C(F)(F)F.O=C(O)C(F)(F)F	132.6%
CCOC1CCN(C(=O)c2cc(-c3ccc(Cl)cc3)on2)CC1	-1.009%
c1cncc(CN2CCC(c3csc4nccn34)CC2)c1	140.6%
Cc1cnccc1CN(C)C(=O)c1ccc(Cn2cnnn2)cc1	-17.07%
CC1CCc2nc(O)c(C(=O)NCc3ccncc3)cc2C1 (configuration not stated)	0.9729%
CN(CC(=O)NCC(F)(F)F)C(=O)c1ccc(C(=O)OC(C)(C)C)cc1	91.82%
CC(Cn1cccn1)NC(=O)NCCc1cnn(C)c1 (configuration not stated)	-2.639%
COc1cccc(CN2CCCC(c3nn(C)c4nccnc34)C2)c1.Cl (configuration not stated)	110.8%
Cc1ncsc1C(=O)NC1CCN(Cc2cccnc2)CC1	3.367%
CC(C)NC(=O)N1C[C@@H](F)[C@@H](OCc2nc3ccccc3o2)C1	-6.815%
Cc1cc(C)n(-c2cc(N3CCN(C(=O)C(C)(C)C)CC3)nc(C)n2)n1	-2.343%
Cc1nc(C2(NC(=O)NCc3cc(C#N)ccc3F)CCCC2)no1	-8.279%
CCN(Cc1ccoc1)Cc1nc(COC)no1	-32.73%
Cc1ccc(C(=O)Nc2ccc(OC3CCN(C)CC3)cc2)c(C)c1	4.12%
Cc1cc(C2CCCN2C(=O)c2ccc(OCC(N)=O)cc2)no1 (configuration not stated)	5.942%

Compound	Percent Effect
O=C1N(CCCc2ccccc2)CCCC1(O)CNCC1CCCCC1 (configuration not stated)	25.76%
CS(=O)(=O)c1ccc(-c2c[nH]c([C@@H]3COCCN3)n2)cc1	22.57%
O=C(CN1C(=O)CCC1=O)NCc1nn(C2CCCC2)c2c1CCCC2	-9.274%
CCCn1cnc2c1CN(C(=O)c1ccc(F)cc1)[C@H](C(=O)OC)C2	6.422%
CCc1nc(CN2CCCC(NCc3nc4cccnc4[nH]3)C2)no1 (configuration not stated)	-2.824%
Cc1cccc(C)c1NC(=O)c1cccc(CN2CCCC2C)c1 (configuration not stated)	11.58%
Cc1nnc(NC(=O)NCc2ccc(N3CCOCC3)nc2)s1	89.19%
CCC(CC)c1cc(CNC(=O)N2CCOC(C)C2)on1 (configuration not stated)	0.178%
OCC1(Cc2ccc(F)cc2F)CCCN(Cc2ccncc2)C1 (configuration not stated)	-2.33%
CO[C@H]1CNC[C@@H]1NC(=O)c1cc(C)nc2ccc(C)cc12	-4.766%
O=C(c1c[nH]c(=O)c(Cl)c1)N1CCc2ccccc2C1	10.27%
Cc1nnc2n1CCN(C(=O)CN1C(=O)CSc3ccccc31)C2	-16.29%
Cc1noc(-c2cnc(NC(C)C)nc2-c2ccco2)c1C	118.1%
Cc1nnc(CN2CCCC(CCc3ccccc3C(F)(F)F)C2)o1 (configuration not stated)	7.283%
CSc1nc(C2CC2)nc(C)c1C(=O)NCc1ncc(C)o1	6.945%
CN(CC1CCOCC1)C(=O)NCCCN1CCCCC1	-10.18%
O=C(CCNc1ncccn1)N1CCCC(n2ccnc2)C1 (configuration not stated)	-7.544%
COCCNC(=O)N1CCOCC1c1c(C)nn(C)c1C (configuration not stated)	-9.833%
COc1ccccc1N1CCC(CNS(=O)(=O)c2cccc(C#N)c2)C1 (configuration not stated)	87.58%
Cc1cnn(CCCNC(=O)C2CCCCN2Cc2cccnc2)c1 (configuration not stated)	8.943%
O=C(c1cccc(-n2cccn2)c1)N1CCOC(CCO)C1 (configuration not stated)	-0.5625%
COc1ccc(F)cc1C(C(=O)O)N1CCCN(C2CCCC2)CC1 (configuration not stated)	11.4%
CC(CNC(=O)Nc1ccc(C#N)cc1)N1CCc2ccccc21 (configuration not stated)	15.75%
Cc1ccnc(OCC(=O)N2CCC(C(N)=O)CC2)n1	-0.2918%
Cc1ccc(C(=O)N2CCOC(c3nc(-c4ncccn4)no3)C2)cc1 (configuration not stated)	94.58%
CCc1nsc(NC2CC(=O)N(C3CC3)C2)n1 (configuration not stated)	5.167%

Compound	Percent Effect
Cc1nc(CN(C)C2CCN(CCc3ccc4c(c3)CCO4)C2)no1 (configuration not stated)	131.2%
CC1CN(S(=O)(=O)c2ccc(F)cc2)c2cccnc2O1 (configuration not stated)	-6.329%
COc1ccc(S(=O)(=O)C(C)C(=O)NCCOc2cccc(C)c2)cc1 (configuration not stated)	1.494%
Cn1cc(CN2C[C@H](N3CCOCC3)[C@@H]3OCCC[C@@H]32)cn1.O=C(O)C(F)(F)F.O=C(O)C(F)(F)F	9.025%
O=C(Nc1cc(-c2ccccc2)on1)N1CCN(CCO)CC1	-8.087%
COc1ccc2cccc(CC(=O)NCc3nccc(N)n3)c2c1	-13.23%
CCOCC1CN(C(=O)c2cccs2)Cc2cnn(CC3CC3)c21 (configuration not stated)	108.8%
Cc1nc(C)n(CC2CCCN(c3ncnc4[nH]ccc34)C2)n1 (configuration not stated)	6.618%
COc1ccc2c(c1)nc1n2[C@@H](CNCc2ccccc2)COC1	-7.543%
Cn1c2c(c(=O)n1C)CN(C(=O)c1cccc(F)c1)CCC2	83.47%
CC(C)Nc1nc2c(cc1C(=O)O)CCN(Cc1ccsc1)CC2.O=C(O)C(F)(F)F.O=C(O)C(F)(F)F	98.93%
Cc1n[nH]c(C)c1CCC(=O)NCC1CCCN(C2CCCC2)C1 (configuration not stated)	80.33%
O=C(c1ccoc1)N1CCCN(C(=O)c2ccc(C3CCCN3)s2)CC1 (configuration not stated)	16.47%
Cc1nnn2c1COC(CNCc1ccncc1)C2 (configuration not stated)	-6.146%
Cc1cc(N)nc(SC2CCN(c3ccccc3F)C2=O)n1 (configuration not stated)	10.35%
Cc1nc(C2CCCN2C(=O)CCCn2cncn2)no1 (configuration not stated)	100.4%
CC(C)(C)CC(=O)NCC1CCCS1 (configuration not stated)	-1.096%
Cn1cc(Br)cc1C(=O)NC1(C#N)CC1	-11.26%
CCn1cc(S(=O)(=O)Nc2ccc3[nH]c(C4CCC4)nc3c2)cn1	-33.9%
CC(C(=O)N1CCCN(c2ccccc2C#N)CC1)n1cccn1 (configuration not stated)	129.1%
Cc1ncsc1CCC(=O)NC1CCN(Cc2cccs2)CC1	5.127%
O=C(Cc1ccsc1)N1C[C@@H]2COC[C@]2(COc2cccnc2)C1	95.21%
COCc1nc(C(=O)N2CCCC2c2noc(C(C)C)n2)cs1 (configuration not stated)	-1.506%
CC(=O)N1CCN(C(=O)C[C@@H]2C[C@@H](C(C)C)[C@H](CC#N)C=C2C)CC1	4.574%
